Measurements published in PubChem BioAssay AID1159580 (chemical genetic matrix, 2015).
“And” between values parts separate entries of the source, which are not always exact repeats. Equal values may be shown once. About 2,000 (36%) of roughly 5,500 compounds were called active. Not shown: some 18% with an inconclusive outcome. Cut-off read from the data, not from the text of the source: active = normalized growth mostly below about 0.91 (no sharp cut-off); inconclusive = no clear call, values can overlap the other calls; inactive = mostly above about 0.92. The list shows a part of the results.

Experiment: chemical genetic growth profiling, strain panel (AID 1159580);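 note: tested at 20 µM; growth read once vehicle control cultures reached saturation at 30 °C; 1 = growth at the plate median or of vehicle wells; lower values mean less growth of the strain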
Conditions: S. cerevisiae deletion strains, growth OD

Measured: normalized growth

CC(=O)O[C@]1(C(C)=O)CCC2C3C[C@H](C)C4=CC(=O)CC[C@]4(C)C3CC[C@@]21C (stereo partly drawn)
inactive: locus YAL021C, strain ccr4, hits give low values 1 | locus YAL026C, strain drs2, hits give low values 0.992 | locus YAL030W, strain snc1, hits give low values 0.968 | locus YBL061C, strain skt5, hits give low values 0.964 | locus YBR009C, strain hhf1, hits give low values 0.955 | locus YBR021W, strain FUR4, hits give low values 0.993 | locus YBR023C, strain chs3, hits give low values 0.924 | locus YBR171W, strain sec66, hits give low values 0.95 | locus YBR229C, strain ROT2, hits give low values 0.993 | locus YBR231C, strain swc5, hits give low values 0.971 | locus YBR279W, strain paf1, hits give low values 0.97 | locus YCL011C, strain gbp2, hits give low values 0.931 | locus YCL016C, strain dcc1, hits give low values 0.916 | locus YCL029C, strain bik1, hits give low values 0.957 | locus YCL061C, strain MRC1, hits give low values 0.965 | locus YCL069W, strain vba3, hits give low values 0.958 | locus YCR088W, strain abp1, hits give low values 0.961 | locus YDL005C, strain med2, hits give low values 0.959 | locus YDL035C, strain GPR1, hits give low values 1.01 | locus YDL040C, strain nat1, hits give low values 0.971 | locus YDL074C, strain BRE1, hits give low values 0.983 | locus YDL101C, strain DUN1, hits give low values 0.993 | locus YDL185W, strain tfp1, hits give low values 0.956 | locus YDL192W, strain arf1, hits give low values 0.966 | locus YDR001C, strain nth1, hits give low values 0.97 | locus YDR069C, strain doa4, hits give low values 0.992 | locus YDR101C, strain arx1, hits give low values 0.999 | locus YDR150W, strain NUM1, hits give low values 0.99 | locus YDR159W, strain sac3, hits give low values 0.971 | locus YDR162C, strain NBP2, hits give low values 0.993 | locus YDR195W, strain ref2 1.07 | locus YDR297W, strain sur2, hits give low values 0.971 | locus YDR318W, strain mcm21, hits give low values 0.961 | locus YDR334W, strain swr1, hits give low values 0.96 | locus YDR335W, strain msn5, hits give low values 0.971 | locus YDR388W, hits give low values 0.989 | locus YDR502C, strain sam2, hits give low values 0.954 | locus YEL003W, strain gim4, hits give low values 0.987 | locus YEL037C, strain rad23, hits give low values 0.962 | locus YEL061C, strain CIN8 (second series), hits give low values 0.97 | locus YEL061C, strain CIN8, hits give low values 0.991 | locus YER015W, strain faa2, hits give low values 0.969 | locus YER016W, strain bim1, hits give low values 0.975 | locus YER110C, hits give low values 0.96 | locus YER111C, strain swi4, hits give low values 0.96 | locus YER155C, strain BEM2 (second series), hits give low values 0.976 | locus YER155C, strain BEM2, hits give low values 0.98 | locus YER167W, strain BCK2, hits give low values 0.977 | locus YFR010W, strain ubp6, hits give low values 0.981 | locus YGL078C, strain dbp3, hits give low values 0.982 | locus YGL086W, strain mad1, hits give low values 0.995 | locus YGL167C, strain pmr1, hits give low values 0.948 | locus YGL173C, strain kem1, hits give low values 0.969 | locus YGL227W, strain vid30, hits give low values 0.969 | locus YGL240W, strain doc1, hits give low values 0.98 | locus YGL248W, strain PDE1, hits give low values 0.992 | locus YGL253W, strain hxk2, hits give low values 0.91 | locus YGR135W, strain pre9, hits give low values 0.912 | locus YGR252W, strain gcn5, hits give low values 0.926 | locus YHR013C, strain ard1, hits give low values 0.968 | locus YHR027C, strain rpn1, hits give low values 0.984 | locus YHR030C, strain SLT2, hits give low values 0.997 and 0.999 | locus YHR079C, strain IRE1 (second series), hits give low values 0.979 | locus YHR079C, strain IRE1, hits give low values 0.98 | locus YHR094C, strain hxt1, hits give low values 0.991 | locus YHR129C, strain ARP1, hits give low values 0.993 | locus YHR200W, strain rpn10, hits give low values 0.982 | locus YIL066C, strain RNR3, hits give low values 0.991 | locus YIL073C, strain SPO22, hits give low values 0.932 | locus YIL125W, strain kgd1, hits give low values 0.996 | locus YIR030C, strain dcg1, hits give low values 0.962 | locus YJL092W, strain hpr5, hits give low values 0.964 | locus YJL095W, strain BCK1 (second series), hits give low values 0.953 | locus YJL095W, strain BCK1, hits give low values 0.961 and 1 | locus YJL115W, strain asf1, hits give low values 0.969 | locus YJL129C, strain trk1, hits give low values 0.902 | locus YJL134W, strain LCB3, hits give low values 0.993 | locus YJL154C, strain vps35, hits give low values 0.964 | locus YJL164C, strain tpk1, hits give low values 0.97 | locus YJL166W, strain qcr8, hits give low values 0.926 | locus YJL168C, strain set2, hits give low values 0.985 | locus YJL187C, strain SWE1 (second series), hits give low values 0.985 | locus YJL187C, strain SWE1, hits give low values 0.976 | locus YJR043C, strain POL32, hits give low values 1.03 | locus YJR066W, strain TOR1, hits give low values 0.958
active: locus YDR137W, strain rgp1, hits give low values 0.839 | locus YDR392W, strain spt3, hits give low values 0.635 | locus YHR142W, strain chs7, hits give low values 0.841
